# Bioassay records deposited in PubChem BioAssay by several laboratories.
# M1 agonist: agonists of M1 muscarinic receptor; CHO-M1 cells, Fluo-4 calcium fluorescence, agonist mode; stronger effect = higher value; B-score at 10 µM; hit rate 3% among 64,000;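 active = fluorescence rise, raw or as B-score row- and column-corrected plate score, outside the 99.7% band of its plate's samples, either direction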
# M1 antagonist: antagonists of rat M1 muscarinic receptor; P08482; CHO-M1 cells, Fluo-4 calcium, ACh EC80 antagonist mode; stronger effect = lower value; B-score at 10 µM; hit rate 3.4% among 64,000;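 active = calcium fluorescence response, raw or row-and-column corrected B-score, differing from the plate sample mean either way at a set confidence level, mostly lower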
# Target sequence (P08482 whole entry, looked up): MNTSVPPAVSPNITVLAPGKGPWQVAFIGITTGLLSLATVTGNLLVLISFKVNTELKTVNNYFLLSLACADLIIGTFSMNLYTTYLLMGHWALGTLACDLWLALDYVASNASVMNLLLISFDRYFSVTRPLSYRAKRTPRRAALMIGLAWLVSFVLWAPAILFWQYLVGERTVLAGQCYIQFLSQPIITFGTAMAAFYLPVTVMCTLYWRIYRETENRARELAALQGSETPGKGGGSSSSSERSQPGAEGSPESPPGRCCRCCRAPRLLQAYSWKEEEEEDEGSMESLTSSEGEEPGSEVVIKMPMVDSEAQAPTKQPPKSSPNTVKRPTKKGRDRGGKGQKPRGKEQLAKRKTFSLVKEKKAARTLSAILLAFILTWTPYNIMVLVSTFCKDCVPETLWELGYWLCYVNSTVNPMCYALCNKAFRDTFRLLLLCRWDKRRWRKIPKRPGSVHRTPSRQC
# Fluor 339 460: intrinsic fluorescence of library compounds, ex339/em460 – biochemical, MLSMR library, data from DPM-DC assay, artefact control, profiling panel; fluorescence fold increase at 10 µM; compound autofluorescence, ex339/em460 nm, NADH buffer; stronger effect = higher value; 1 = no-compound wells, NADH background; hit rate 5.5% among 65,000;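 active = at 10 µM, mean starting fluorescence two-fold or more over control wells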;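 also: signal is the first read of a kinetic run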
# Abs 340nm: compound absorbs light at 340 nm; compound absorbance at 340 nm, fold over control; fold change at 10 µM; 65,000 tested, under 10 active;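 active = at 10 µM dose, initial 340 nm absorbance at least 2 fold that of control wells; inactive = change under 2 fold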;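 also: initial absorbance extrapolated from kinetic A340 decline of NADH oxidation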
# mHtt clearance: mutant huntingtin protein clearance. HeLa Exon1htt(103Q)mCFP, aggregate imaging; zero = plate's median compound well. inhibition, % at 1.5 µM. hit rate 0.42% among 47,000. AID 853;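 active = inhibition of aggregate fluorescence above about 70%, also judged a hit by eye on the cell image, limit read from the data, passing the limit was not always enough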;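 also: cells exposed to compound for three days before fixation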
# NADH coupling: inhibitors of enzymes used to reach an NAD/NADH endpoint; coupled PK/LDH NADH assays, four targets; IC50, µM (top dose mostly 10 µM); hit rate 0.02% among 65,000;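 active = single-dose screening hits from any of four coupled enzyme assays that gave an IC50 when retested across doses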;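 also: the DPM-DC format reads NADH fluorescence rather than 340 nm absorbance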
# Hits are given with their value; i = inactive; nt = not tested or not shown. In the library only some 9.3% were active in any assay of this set; here they are far more common.
SMILES,M1 agonist,M1 antagonist,Fluor 339 460,Abs 340nm,mHtt clearance,NADH coupling
COc1ccc(N2CCN(C(c3ccccc3)c3nnnn3Cc3ccc(F)cc3)CC2)cc1 (configuration not stated),i,i,i,i,i,i
CCOC(=O)c1snc2c(=O)[nH]cnc12,i,i,3.73,i,i,i
CCOCc1cc(C)[nH]c(=O)c1C#N,i,i,4.46,i,i,i
CC(NC(=O)CCSc1nc(-c2ccc3c(c2)OCO3)cc(C(F)(F)F)n1)c1ccccc1 (configuration not stated),nt,nt,nt,nt,i,nt
CCSc1nc2sc3c(c2c(=O)n1C1CCCCC1)CCN(C)C3,i,-2.3,i,i,nt,i
c1ccc2c(c1)OCC(c1nn3c(Cn4nnc5ccccc54)nnc3s1)O2 (configuration not stated),-3.24,i,i,i,i,i
O=C1c2ccccc2NC(c2ccccn2)N1c1ccc(Cl)cc1 (configuration not stated),i,i,4.83,i,nt,i
CCC(=O)Nc1c(C#N)c2nc3ccccc3nc2n1C1CCCCC1,i,i,2.28,i,i,i
CCCCn1nnnc1NCc1ccc(C)s1,nt,nt,nt,nt,i,nt
Cc1cccc2cc(C#N)c(NCCNC(=O)NC3CCCCC3)nc12,i,i,2.07,i,nt,i
c1ccc(-c2nc(-c3ccco3)cs2)nc1,i,i,2.1,i,nt,i
COc1ccc2nc(NC(=O)CN3CCN(C)CC3)sc2c1,i,i,i,i,nt,i
O=C(COc1ccc2ccccc2c1)Nc1ccc(S(=O)(=O)N2CCCCCC2)cc1,nt,nt,nt,nt,i,nt
Cc1ccc(S(=O)(=O)N2CCN(S(=O)(=O)N3CCCCC3)CC2)cc1,i,i,i,i,i,i
Cc1[nH]nc2c1C(c1ccccc1)C1=C(CC(C)(C)CC1=O)N2 (configuration not stated),i,i,4.37,i,nt,i
COc1ccccc1-c1noc(CCC(=O)Nc2ccccc2Cl)n1,i,i,i,i,i,i
COc1cccc(N(C(=O)c2cccs2)c2nc3ccccc3s2)c1,i,i,i,i,i,i
C=CCn1c(CCC(=O)O)ccc1-c1ccccc1,i,i,i,i,i,i
CCCCCCNC(=O)c1c(N)n(/N=C/c2ccco2)c2nc3ccccc3nc12,i,i,2.97,i,nt,i
Cc1cccc2cc(C#N)c(NCCNS(=O)(=O)c3ccc4c(c3)OCCO4)nc12,i,i,2.15,i,i,i
Cc1sc(NC(=O)CSc2nnnn2C2CCCCC2)c(C#N)c1C,nt,nt,nt,nt,i,nt
O=C(Nc1nncs1)C1c2ccccc2Oc2ccccc21,i,i,i,i,nt,i
CN1CCN(c2c3c(c(C#N)c4nc5ccccc5n24)CCCC3)CC1,i,i,i,i,nt,i
COc1cc(NC(=O)c2cc3ccccc3o2)c(OC)cc1Br,i,i,i,i,i,i
Cc1cc(N2CCN(C(=O)c3ccco3)CC2)n2ncc(-c3ccccc3)c2n1,i,i,i,i,i,i
SMILES,M1 agonist,M1 antagonist,Fluor 339 460,Abs 340nm,mHtt clearance,NADH coupling
COC(=O)c1ccccc1NC(=O)c1cnn2c(C(F)F)cc(C3CC3)nc12,i,i,i,i,75.7,i
Nc1nc2c(s1)CCc1c-2cnn1-c1ccccc1,i,i,i,i,i,21µM
COc1ccc2cc(C3(C)NC(=O)NC3=O)ccc2c1 (configuration not stated),i,2.36,i,i,i,i
O=C(NCCCN1CCOCC1)c1cc2ccccc2oc1=O,i,i,i,i,i,i
O=C(CSc1nnc(Cc2ccccc2)o1)Nc1ccc2c(c1)OCO2,nt,nt,nt,nt,i,nt
Cc1cc(C)c2c(c1)-c1cc(C)nn1C(c1ccc3c(c1)OCO3)N2 (configuration not stated),i,i,2.67,i,nt,i
